Screening results from PubChem.
a7 integrin act: integrin-mediated muscular dystrophy alleviation activation. alpha7betagal myoblasts, beta-gal FDG fluorescence, 48 h. Potency, µM (doses to about 38.3 µM), usual class: activators. actives 0.064% (n = 350,000); also: nearly all actives have a fitted effect of over 60% in size
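alpha7betagal+/- myoblasts (passage 13, 250/well) treated 48 h at 37C with compounds at 1:260 dilution of DMSO stock. Lysed, then beta-galactosidase activity read as FDG fluorescence (ex 480/em 540) after 30 min, with pre-read for autofluorescence.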
ATXN viability: reduces viability in counter-screen for ATXN expression inhibitors. S2 cells (HEK-293 line with an ATXN2-luciferase reporter) viability, CellTiter-Fluor protease fluorescence, 24 h. Potency, µM (doses to about 56.7 µM), actives largely listed as cytotoxic. AID 651635. actives 0.49% (n = 400,000); also: nearly all actives have a fitted effect of over 40% in size
D3 antag: antagonists of human D3 dopamine receptor; P35462; D3R cells, DiscoveRx beta-arrestin luminescence, antagonist mode; hits give low values; max response, negative = inhibition, %; actives 2.5% (n = 360,000); AID 652054; in the data active = max response below about -50%; inconclusive = no clear call, values can overlap the other calls
Target sequence (P35462 whole entry, looked up): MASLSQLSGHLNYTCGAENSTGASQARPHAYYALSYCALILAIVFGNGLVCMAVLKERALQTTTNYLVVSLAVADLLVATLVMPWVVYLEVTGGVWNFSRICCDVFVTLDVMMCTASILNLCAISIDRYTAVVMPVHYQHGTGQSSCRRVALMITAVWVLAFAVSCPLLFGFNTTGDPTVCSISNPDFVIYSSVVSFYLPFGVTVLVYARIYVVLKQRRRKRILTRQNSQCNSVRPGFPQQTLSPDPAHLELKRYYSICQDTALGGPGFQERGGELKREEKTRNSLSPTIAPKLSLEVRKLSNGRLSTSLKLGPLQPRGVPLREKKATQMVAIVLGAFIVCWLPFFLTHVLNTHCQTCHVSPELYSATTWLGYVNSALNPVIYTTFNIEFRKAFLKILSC
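Cells expressing the human receptor were seeded at 1500 cells/well, incubated overnight at 37 degrees C in 5% CO2, then exposed to library compounds with dopamine controls for 90 minutes at 37 degrees C before luminescent detection.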
IL1B secr inh: inflammasome signaling inhibition, IL-1 beta readout | actives 4.7% (n = 360,000) | THP-1 LPS/ATP IL-1B secretion, AlphaLISA, 16 h; hits give low values | activity change, % at 57.5 µM; in the data active = activity change below about -50%; inconclusive = mostly about -30% to -49%
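THP-1 cells pretreated 1 hr with compounds (up to 57.5 uM final), then stimulated with LPS (250 ng/mL final) plus ATP (1.25 mM final); secreted IL-1B measured by AlphaLISA after 16 hr, decreased signal indicating inhibition.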
ATXN2 expr inh: inhibitors of ATXN2 expression; actives 0.72% (n = 360,000); AID 1745845; Potency, µM (top dose mostly 57 µM), most hits filed as inhibitors; HEK-293 ATXN2-luciferase reporter, luminescence, 24 h; also: nearly all actives have a fitted effect of over 55% in size
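ATXN2-luciferase reporter cells (luciferase flanked by upstream and downstream ATXN2 gene portions) were treated 24 h at 37 °C with compounds at up to 57 uM. SteadyGlo luminescence gave expression; GF-AFC fluorescence gave viability.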
D3 ag: activates the human D3 dopamine receptor. actives 0.58% (n = 410,000). max activation, %. D3R DiscoveRx beta-arrestin cells, luminescence, 90 min; in the data active = max activation above about 30%
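Cells at 1500/well, incubated overnight, then treated with pinned compounds (dopamine as control) for 90 min at 37 degrees C. DiscoveRx reagent added for 30 - 60 minutes at room temperature; luminescence read.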
Numbers stand for hits; 0 = inactive; ? = inconclusive; - = not tested or not shown; ! = repeats disagree; [ ] = another dose, or the depositor's remark. In the library only some 7% were active in any assay of this set; here they are far more common. Unless noted, calls follow the shape of the dose curve; as a rule, active = well fitted curve in the direction sought with a large enough effect; inconclusive = small, poorly fitted or top-dose-only effect, or another doubt; inactive = no such curve, though single readings can be large; an effect the other way counts as inactive or inconclusive.

SMILES	a7 integrin act	ATXN viability	D3 antag	IL1B secr inh	ATXN2 expr inh	D3 ag
Cc1cc2c(c(=O)o1)C(C13C=CC(CC1)C3)C(C#N)=C(N)O2 (stereo not given)	0	0	0	0	0	0
NC(c1ccccc1)c1csc(NC(=O)Nc2ccc(OC(F)(F)F)cc2)n1 (stereo not given)	-	-	0	0	0	0
Cc1cc(C)cc(C(=O)N2CC(=O)Nc3ccc(Br)cc3C2c2ccccc2)c1 (stereo not given)	-	0	-	-	0	0
COc1cccc(C2c3[nH]c4ccccc4c3CCN2Cc2cnn(C)c2)c1 (stereo not given)	0	0	0	0	0	0
COc1ccc(C)c2sc(NC(=O)CCS(=O)(=O)c3ccccc3)nc12	0	0	0	-90	0	0
CC(O)CN1C(=O)C(CC(=O)Nc2ccc(Cl)cc2)SC1=Nc1ccccc1 (stereo not given)	0	?	0	-56.1	?	0
CCOC(=O)C1=C(COC(=O)CCOc2ccc(OCC)cc2)NC(=O)NC1C (stereo not given)	?	0	0	0	-	0
COCCNCCCCOc1ccccc1-c1ccccc1	0	0	0	0	0	0
Oc1[nH]c2ccc(Br)cc2c1N=NC(=S)N1CCOCC1	0	?	0	0	0.71µM	0
O=C(CN1CCN(c2ccccn2)CC1)Nc1ccc(Oc2ccccc2)cc1	0	0	0	0	0	0
CCc1ccc(C2=NN(CCC(=O)NCCc3ccc(OC)c(OC)c3)C(=O)CC2)cc1	-	-	-	-	-	0
CN1C/C(=C/c2ccncc2)C(=O)/C(=C/c2ccncc2)C1	0	0	0	0	0	0
Cc1ccc(Cn2nc3c4cc(F)ccc4n(Cc4ccc(F)cc4)cc-3c2=O)cc1	0	0	0	0	0	0
Cc1nc(Nc2ccc(Cl)cc2Cl)sc1C(=O)Nc1ccccc1	0	0	0	-93.6	0[11.3 µM]	0
COC(=O)c1ccccc1NC(=O)C1CCCO1 (stereo not given)	0	0	0	0	0	0
COc1cc(/C=C/CN2CCC(C(=O)NC(c3ccc(F)cc3)c3ccc4ccccc4n3)CC2)ccc1OC(C)=O (stereo not given)	-	?	-110	-62	?	0
CCCOc1ccc(-c2nc3c(c(=O)[nH]c(=O)n3Cc3ccccc3)n2CCO)cc1OCC	0	0	0	0	0	0
Cc1cc(NC(=O)CCC(=O)N(Cc2cccnc2)C(C(=O)NC(C)(C)C)c2ccccc2Cl)no1 (stereo not given)	4µM	0	0	0	0	0
O=C(Nc1cccc(-c2csc(Nc3ccccc3)n2)c1)c1ccccc1	0	?	0	-61	0	0
Cc1cccc(NCc2cc(Cl)cc(Cl)c2O)n1	0	0	0	-51	0	0
CCOC(=O)c1sc(NC(=O)Nc2cccc(Cl)c2)cc1C	0	?	0	-76	0	0
CCCc1cc(=O)oc2c3c(cc(OCC(=O)NCCCn4ccnc4)c12)OC(C)(C)CC3	0	0	0	0	0	0
COc1ccc(OC)c(/C(O)=C/C(=O)C(=O)Nc2ccccc2OC)c1	0	0	-67	0	0	0
O=c1c2c(C(F)(F)F)cc(C(F)(F)F)nc2[nH]n1-c1ccccc1	0	0	0	-75	0	0
Cc1cc(C)c2cc(C#N)c(N3CCCN(C(=S)NCCCN(C)C)CC3)nc2c1	0	0	0	-56	?	0
SMILES	a7 integrin act	ATXN viability	D3 antag	IL1B secr inh	ATXN2 expr inh	D3 ag
CCCc1cc(=O)[nH]c(SCc2nc3ccc([N+](=O)[O-])cc3[nH]2)n1	0	0	0	0	0	0
O=C(c1cccs1)c1no[n+]([O-])c1C(=O)c1cccs1	0	28.2µM	0	-97.4	?	0
CC(C)(C)c1nnc(NC(=O)CCC2CCCCC2)s1	0	0	0	0	-	0
COc1ccc(C(=O)N/C(=C\c2cn(C)c3ccccc23)C(=O)NCCCN2CCOCC2)cc1	0	0	0	0	0	0
O=C1NC(=O)c2c(NC(=O)C3CCCO3)cccc21 (stereo not given)	0	0	0	0	0	0
CC(C)(C)c1ccc(C(=O)NCCCNC(=O)c2cccnc2)cc1	0	0	0	0	0	0
O=C(Cn1c(=O)n(-c2ccc(F)c(Cl)c2)c(=O)c2sc3ccccc3c21)NC1CCCCC1	-	?	-	-	0	0
CC(C)c1ccc(-n2cnn(-c3ncccc3[N+](=O)[O-])c2=O)cc1	0	0	-83	0	0	0
OCC1(Cc2ccc(Cl)cc2)CCN(Cc2ccc3nsnc3c2)CC1	0	0	?	-78	0	0
CCCN(CCC)CCCNC(=O)c1cc2c(=O)[nH]c3ccccc3c2s1	0	0	0	-72.7	0	0
Cc1c(N=C2C=CC(=O)c3ccccc32)c(=O)n(-c2ccccc2)n1C	0	-	-55	-115	?	0
O=C(N/N=C/c1cccc(C(F)(F)F)c1)c1ccc(O)cc1	0	0	0	-81.0	0	0
CN(Cc1cnccn1)C(=O)CC1C(=O)NCCN1CC(c1ccccc1)c1ccccc1 (stereo not given)	0	0	0	0	0	0
CCOC(=O)Cn1nnc(-c2ccc(S(C)(=O)=O)cc2)n1	0	0	0	-60	0	0
COc1ccccc1NC(=O)Nc1nnc(CC(=O)Nc2cccc(C)c2)s1	0	0	0	0	0	0
Cc1ccc(-n2c(C)cc(C(=O)NS(=O)(=O)c3ccc(C)cc3)c2C)cc1	0	0	0	0	0	0
Cc1ccc(N(C)C(=O)c2ccc3c(Cl)c4c(nc3c2)CCC4)cc1C	0	?	0	-65	0	0
CN/C=C1\C(=O)C(C)(C)Oc2ccc3ccc(=O)oc3c21	0	?	0	0	0	0
O=C(CCN1CCc2ccccc2C1)Nc1ccccc1	0	0	-73	0	0	0
Cc1cc(OCCCCn2ccnc2)cc(C)c1Cl	0	0	0	-70	?	0
COCc1nc2c([nH]1)c(=O)n(C)c(=O)n2CC(C)C	-	0	0	0	0	0
O=C(CC1SC(N2CCCCC2)=NC1=O)Nc1ccc(C(=O)Nc2ccccc2)cc1 (stereo not given)	0	0	0	0	0	0
CCc1c(-c2ccc(Br)cc2)ncn1Cc1cccc(-c2ccccc2)c1	-	-	0	-62	-	0
Cc1ccc(SCCNC(=O)c2ccc(C)c(S(=O)(=O)Nc3cccc(C)c3)c2)cc1	0	?	0	-57	?	0
CCCCCCCCN1C(=O)[C@H](CC(=O)NCCc2ccccc2OC)C[C@@]2(C(=O)OCC)CCC=C12	-	-	0	0	-	0
COC(=O)/C=C1/S/C(=N/NC(=O)c2ccccc2)NC1=O	0	0	0	0	0	0
Cc1cnc(CNC(=O)c2ccc3nc([C@@H]4O[C@H](CO)[C@H](O)[C@H](O)[C@H]4O)[nH]c3c2)cn1	-	0	0	0	0	0
C/C(=N/NC(=O)c1nnn(-c2nonc2N)c1CSc1ccc(Cl)cc1)c1ccncc1	0	0	0	0	-	0
